The source of these data is PubChem BioAssay.

What is called viability is a read-out of living cells in per cent, often relative to untreated cells. As usually defined, the inhibition is the relative decrease from the control value, in per cent.

SMILES strings stand for the structures. Inconclusive results are not listed. Calls of active or inactive are those of the source.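 Rule for the calls, unless noted: active = inhibition over a set limit, the all-compound mean plus 3 SD, in both replicate runs; inconclusive = over that limit in just one replicate run; inactive = at or under that limit in both runs.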

Assay [1] can be described thus: reducers of endogenous Her2 protein level, primary screen, SKBR3 breast tumor cells, AlphaScreen, ATP viability (AID 461;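 active = Her2 level under about 52% in both replicate screens, with viability over 70% of control, limit read from the data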;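 for Her2 level: lower value means less Her2 protein in the cells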;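 for viability: percent of carrier control wells set as 100% viability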). The settings on record: 18-24 h, measured here: SKBR3 viability, ATP luminescence, at 10 µM. Background: Alpha assays give light when donor and acceptor beads are brought close together.
Assay [2] has as its target Receptor tyrosine-protein kinase erbB-2 (Homo sapiens) (UniProt P04626). The description is as above. The settings on record: 18-24 h, at 10 µM, stronger effect = lower value.
A short description of assay [3]: SK-BR-3 cell growth inhibitors, pilot screen, 24 h, human (AID 572;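 active = viability at or below 10% of carrier control in both of two separate runs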;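 note: compound exposure lasted between 18 and 24 h rather than exactly 24 h; 100% = carrier-treated control wells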). The settings on record: SK-BR-3 viability, CellTiter-Glo luminescence, at 10 µM, stronger effect = lower value. (In general: Cellular ATP, detected with luciferase, serves as a proxy for viable cell number.)
The nature of assay [4]: HUVEC growth inhibition – cell-based, human, primary screen (AID 575;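 active = viability at or below 30% in both replicate assays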;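 note: 100% = median of untreated cell wells with 0.1% DMSO on each plate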). The settings on record: HUVEC proliferation, CellTiter-Glo luminescence, 72 h; at 10 µM; stronger effect = lower value.
Assay [5] in a line: growth inhibitors of H69AR lung tumor, primary screen, human, duplicate replicates (AID 580;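 active = viability at or under a set limit in both replicates, limit being median viability minus 3 SD, cut at about 48% in these data, passing the limit was not always enough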;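 note: 100% = mean luminescence of untreated wells and 0% = no signal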). The settings on record: H69AR lung tumor cells viability, ATP luminescence, 72 h; at 10 µM; stronger effect = lower value.
Assay [6] can be described thus: reversal of MRP1-mediated doxorubicin resistance, pilot screen, H69AR cells, doxorubicin co-treatment (AID 601;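 active = viability loss from added drug above about 55%, and viability with drug at most 40%, in both replicates, limit read from the data, passing the limit was not always enough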). The settings on record: CellTiter-Glo, 72 h, at 10 µM; for differential viability (reversal): stronger effect = higher value.
Assay [7] is described as follows: 384-well plate pilot, post-Golgi transport modulator project, inhibition of yeast transport mutant growth (AID 636; in the data active = inhibition above about 31%). The settings on record: absorbance 615 nm, about 18 h, stronger effect = higher value.
Assay [8] can be described thus: growth suppression of yeast trafficking mutant, preliminary HTS, modulators of trafficking downstream of Golgi apparatus project, 1536-format plate, OD 615 nm (AID 637; in the data active = inhibition above about 30%). The settings on record: yeast transport mutant growth, absorbance 615 nm, 18 h; stronger effect = higher value.
Assay [9] in a line: OD615 S. cerevisiae growth inhibition, permissive medium, pilot counter-assay, permissive growth control for S. cerevisiae lifespan shortening project (AID 705;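 active = growth inhibition above 25% in both replicates, a cutoff set 3 SD above the mean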). The settings on record: OD615, 24 h, at 10 µM, stronger effect = higher value.
Assay [10] can be described thus: Restrictive medium S. cerevisiae growth inhibition, OD615, pilot screen of yeast lifespan reduction project, restrictive growth control (AID 706;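 active = growth inhibition above a set limit, 3 SD over mean compound inhibition, in both replicates, cut at about 43% in these data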;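 note: modified DeaD lifespan yeast strain shifted to restrictive glucose medium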). The settings on record: OD615, 48 h, at 10 µM, stronger effect = higher value.
A short description of assay [11]: viability gain of MRP-1-high H69AR cells under doxorubicin, pilot screen, MRP-1 activator project, CellTiter-Glo, duplicate (AID 807;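 active = viability increase at or above a cutoff of the median across tested compounds plus 3 SD, cut at about 8.5% in these data, passing the limit was not always enough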;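 note: compound pretreatment 18-22 h then 72 h combined with doxorubicin; 0% = doxorubicin alone and 100% = vehicle without doxorubicin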). The settings on record: H69AR viability with doxorubicin, CellTiter-Glo luminescence; at 10 µM; stronger effect = higher value.
The nature of assay [12]: growth suppression of beta-catenin knockout HCT116, pilot screen, human colon tumor cells (AID 823;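 active = cell viability at or below a set limit in both duplicate runs, the limit being the all-compound median minus 4 SD, cut at about 23% in these data, passing the limit was not always enough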;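 note: 0% = wells killed by 20 µM Hyamine and 100% = untreated DMSO cell wells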). The settings on record: CellTiter-Glo, 60 h, at 10 µM, stronger effect = lower value.
A short description of assay [13]: growth suppression of PTEN-deleted HCT116, pilot screen, cell-based, HCT116 clonal line, CellTiter-Glo (AID 824;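 active = viability at or below 27.92% in each of two runs, the all-compound median minus 4 SD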;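 note: 0% = 20 µM Hyamine control and 100% = vehicle cell control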). The settings on record: 60 h, at 10 µM, stronger effect = lower value.
The nature of assay [14]: inhibitors of the yeast RAM network, pilot screen, dse1pr::URA3 reporter, 5-FOA selection (AID 869).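 Note: 0% = DMSO wells with no growth and 100% = 10 µM 1-NA-PP1 with full growth; RAM network block rescues cells from 5-FOA so hits raise OD615 growth.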 The settings on record: S. cerevisiae dse1pr::URA3 5-FOA growth, OD615, 2 d; at 10 µM; stronger effect = higher value; strain carries analog-sensitive mutant Cbk1 kinase.
The nature of assay [15]: RAM signaling pathway blockade in yeast – S. cerevisiae, Pdr1DBD-CYC8 efflux-inhibited sensitized strain, primary screen (AID 1298;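 active = RAM network inhibition above 8.4% in each of two replicates, 3 SD over the compound average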;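 note: 0% = DMSO untreated cells without growth and 100% = 10 µM 1-NA-PP1 full growth; higher means more yeast growth rescued from 5-FOA killing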). The settings on record: S. cerevisiae cbk1-as DSE1-URA3 strain, 5-FOA growth OD615, 2 d; at 50 µM; stronger effect = higher value.
The mark [16] stands for this setting: H69AR cells + 2 uM doxorubicin, measured here: viability with 2 uM doxorubicin, stronger effect = lower value.
[17] abbreviates: H69AR cells, compound alone cytotoxicity.

Sequence of Receptor tyrosine-protein kinase erbB-2 (Homo sapiens) (P04626 whole entry, looked up): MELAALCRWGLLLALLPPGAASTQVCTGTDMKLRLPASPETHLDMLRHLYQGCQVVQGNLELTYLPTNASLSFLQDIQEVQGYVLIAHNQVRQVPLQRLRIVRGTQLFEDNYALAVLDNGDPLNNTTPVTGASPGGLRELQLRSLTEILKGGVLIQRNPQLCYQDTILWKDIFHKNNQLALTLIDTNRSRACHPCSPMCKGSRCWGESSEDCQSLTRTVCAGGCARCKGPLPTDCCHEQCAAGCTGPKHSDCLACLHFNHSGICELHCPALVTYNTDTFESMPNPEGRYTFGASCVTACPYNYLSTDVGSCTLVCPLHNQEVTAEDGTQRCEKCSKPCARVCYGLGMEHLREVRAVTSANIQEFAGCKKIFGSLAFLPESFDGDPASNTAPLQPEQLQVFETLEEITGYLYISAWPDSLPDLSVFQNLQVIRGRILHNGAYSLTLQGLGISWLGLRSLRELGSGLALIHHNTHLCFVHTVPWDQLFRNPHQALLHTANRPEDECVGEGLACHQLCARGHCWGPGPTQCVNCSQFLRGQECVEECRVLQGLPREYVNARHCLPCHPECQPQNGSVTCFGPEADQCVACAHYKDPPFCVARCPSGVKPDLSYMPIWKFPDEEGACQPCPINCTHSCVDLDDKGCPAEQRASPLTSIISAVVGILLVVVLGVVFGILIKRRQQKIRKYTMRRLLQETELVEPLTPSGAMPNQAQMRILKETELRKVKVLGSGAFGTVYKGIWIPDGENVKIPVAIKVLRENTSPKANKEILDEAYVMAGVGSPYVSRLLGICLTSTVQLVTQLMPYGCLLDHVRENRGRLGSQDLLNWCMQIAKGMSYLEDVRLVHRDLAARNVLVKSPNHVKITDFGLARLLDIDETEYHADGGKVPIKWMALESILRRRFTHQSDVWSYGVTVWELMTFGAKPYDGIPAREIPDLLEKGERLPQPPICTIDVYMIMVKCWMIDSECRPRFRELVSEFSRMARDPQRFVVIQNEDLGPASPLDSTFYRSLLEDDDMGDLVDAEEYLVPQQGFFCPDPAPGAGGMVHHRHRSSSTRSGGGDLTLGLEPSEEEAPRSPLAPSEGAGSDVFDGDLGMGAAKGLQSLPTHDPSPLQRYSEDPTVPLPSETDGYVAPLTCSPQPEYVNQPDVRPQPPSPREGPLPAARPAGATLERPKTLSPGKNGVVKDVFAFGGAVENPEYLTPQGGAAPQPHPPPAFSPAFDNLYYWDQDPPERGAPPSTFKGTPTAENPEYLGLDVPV

As for `CCOc1ccc(N(CC(=O)NC2CCCCC2)S(=O)(=O)c2c(C)noc2C)cc1`, the viability in assay [1] is 79.5%; in assay [3], 79.5% (inactive); in assay [4], 87.3% (inactive); in assay [5] it was 74.3% (inactive); in [6] (setting [16]) it was 85.6%; in assay [6] (setting [17]), 74.3%. The viability in assay [12] is 95.5% (inactive); in assay [13], 89% (inactive). The Her2 level in assay [2] was 86.5% (inactive). In assay [6] (H69AR cells + 2 uM doxorubicin), the differential viability (reversal) was -11.3% (inactive). In addition, the inhibition in assay [7] was -2.31% (inactive); in assay [8], -12.8% (inactive); in assay [14], 3.15% (inactive). Besides, the growth inhibition in assay [9] is -6.46% (inactive); in [10], 0.415% (inactive). The viability increase in assay [11] was -1.54% (inactive). The RAM network inhibition in assay [15] is 1.06% (inactive).

Take `COC(=O)Cn1c(CN2CCOCC2)nc2c1c(=O)n(C)c(=O)n2C`: the viability in [1] was 81.5%; in assay [3], 81.5% (inactive); in assay [4], 89.2% (inactive); in assay [5] it was 99.8% (inactive); in assay [6] (setting [16]) it was 94%; in assay [6] (setting [17]), 99.8%. Also, the viability is 104% (inactive) in assay [12] and 96.7% (inactive) in assay [13]. Further, in assay [2], the Her2 level was 86.5% (inactive). Further, the differential viability (reversal) in assay [6] (H69AR cells + 2 uM doxorubicin) is 5.79% (inactive). Moreover, the inhibition is -4% (inactive) in assay [7], -2% (inactive) in [8] and 1.2% (inactive) in assay [14]. For the same compound, the growth inhibition was -0.42% (inactive) in assay [9] and 1.05% (inactive) in assay [10]. Besides, in assay [11], the viability increase is -0.73% (inactive). For the same compound, the RAM network inhibition in [15] is -1.44% (inactive).

As to `Nc1cc(N)cc(-c2nc3ccccc3o2)c1`, the viability in assay [1] was 100%; in [3], 100% (inactive); in assay [4], 87.3% (inactive); in assay [5] it was 93.7% (inactive); in assay [6] (setting [16]) it was 74.7%; in assay [6] (setting [17]), 93.7%. The viability is 100% (inactive) in assay [12] and 95.4% (inactive) in assay [13]. The Her2 level in [2] was 106% (inactive). Also, the differential viability (reversal) in [6] (H69AR cells + 2 uM doxorubicin) is 19.1% (inactive). Besides, the inhibition in [7] was -2.4% (inactive); in [8] it was 3.17% (inactive); in assay [14] it was 2.14% (inactive). The results for the growth inhibition in [9] and in assay [10] were 1.61% (inactive) and 6.39% (inactive), respectively. In addition, the viability increase in assay [11] is -0.39% (inactive). In addition, the RAM network inhibition in [15] was 0.61% (inactive).

On to `CCC1CCCCN1CCNS(=O)(=O)c1ccc2c(c1)oc(=O)n2C` (stereo not given), for which the viability in [1] is 91.5%; in assay [3], 91.5% (inactive); in assay [4] it was 79.8% (inactive); in assay [5], 85.2% (inactive); in [6] (setting [16]), 85.1%; in assay [6] (setting [17]), 85.2%. Also, the viability in [12] is 97.9% (inactive); in [13], 95.1% (inactive). In addition, the Her2 level in assay [2] was 84.5% (inactive). The differential viability (reversal) in assay [6] (H69AR cells + 2 uM doxorubicin) is 0.025% (inactive). Besides, the inhibition in assay [7] is -1.28% (inactive); in [8] it was 0.67% (inactive); in assay [14] it was 2.01% (inactive). Further, the growth inhibition in assay [9] was -0.855% (inactive); in assay [10], -5.11% (inactive). Further, the viability increase in assay [11] was -2.8% (inactive). In assay [15], the RAM network inhibition is -1.43% (inactive).

For the compound `CCOc1ccccc1N(CC(=O)N1CCCCCC1)S(C)(=O)=O`, the viability was 99% in assay [1]; 99% (inactive) in assay [3]; 97.5% (inactive) in assay [4]; 99.8% (inactive) in assay [5]; 89.5% in [6] (setting [16]); 99.8% in assay [6] (setting [17]). Moreover, the viability in assay [12] was 91.1% (inactive); in assay [13], 99.4% (inactive). Besides, the Her2 level in assay [2] was 97% (inactive). Also, the differential viability (reversal) in [6] (H69AR cells + 2 uM doxorubicin) is 10.3% (inactive). Besides, the inhibition in assay [7] was -1.3% (inactive); in [8], 1.15% (inactive); in assay [14] it was 0.65% (inactive). In addition, the values for the growth inhibition in assay [9] and in [10] were -4.37% (inactive) and -10.9% (inactive), respectively. In addition, the viability increase in assay [11] was -1.33% (inactive). In addition, in [15], the RAM network inhibition was 3.99% (inactive).
